Records with an inconclusive call do not appear. Calls of active or inactive are those of the source. Calls come from the whole dose curve; as a rule, active = well fitted cell-killing curve with a large enough effect in the repeat runs; inconclusive = weak or mixed curves; inactive = flat fitted curve, though single readings scatter.
test: qHTS RealTime-Glo MT Cell Viability Assay in HepG2 cells - 32 hour (AID 1224877); details: RealTime-Glo luminescence; series mostly up to 76.8 µM; note: nearly all actives have a fitted effect of over 55% in size
Excerpt: U.S. Tox21 Program National Center for Advancing Translational Sciences [NCATS] NIH Chemical Genomics Center [NCGC] U.S. Environmental Protection Agency [EPA] National Institutes of Environmental Health Sciences [NIEHS] National Toxicology Program [NTP] U.S. Food and Drug Administration [FDA] Tox21 Assay Overview: Measure of cell viability is critical in the cell-base assay. Analysis of cell viability is necessary for the characterization of cell responses to cytotoxic drugs and environmental stress. A RealTime-Glo MT Cell Viability Assay to monitor cell viability in real time of continues cell culture during 40 hours of compound treatment was used to screen Tox21 10K library compounds in HepG2 cells. The RealTime-Glo MT Cell Viability Assay is a nonlytic, homogeneous, bioluminescent method to measure cell viability in real time using a simple, plate-based method. The assay involves adding NanoLuc luciferase and a cell-permeant prosubstrate to cells in culture. Viable cells reduce the proprietary prosubstrate to generate a substrate for NanoLuc luciferase. This substrate diffuses from cells into the surrounding culture medium, where it is rapidly used by the NanoLuc Enzyme to produce a luminescent signal. The signal correlates with the number of viable cells, making the assay well suited for cytotoxicity studies.
Tox21 Assay Protocol Summary: The mixture of HepG2 cell suspension and reagents were dispensed at 600cells/6 ul/well in 1536-well tissue culture treated black solid bottom plates using a Multidrop dispenser. After the assay plates were incubated at a 37 C/5% CO2 incubator for 5 hours, 23 nL of compounds dissolved in DMSO, positive and negative controls was transferred to the assay plate by a pintool work station. The plates were incubated at 37 C for 40 hours. The luminescence intensity were measured at 0h, 8h, 16h, 24h, 32h and 40h time points using ViewLux plate reader during compound treatment.

**Q.** With `CNC(=O)Oc1ccccc1OC(C)C` as the molecule, how does the outcome read?
**A.** The outcome was “inactive”.

**Q.** With `C=C(C)CCl` as the molecule, how does the outcome read?
**A.** The outcome was “inactive”.

**Q.** Which outcome does the source give for `COc1ccc2c3c1O[C@H]1[C@@H](O)C=C[C@H]4[C@@H](C2)N(C)CC[C@@]341` here?
**A.** Its outcome is “inactive”.

**Q.** With `CCNc1nc(NC(C)C)nc(SC)n1` as the molecule, how does the outcome read?
**A.** Its outcome is “inactive”.

**Q.** Which outcome does the source give for `C[C@]12CC[C@H]3[C@@H](CC[C@@]45O[C@@H]4C(O)=C(C#N)C[C@]35C)[C@@H]1CC[C@@H]2O` here?
**A.** Its outcome is “inactive”.

**Q.** With `CCCCCCCCCCCC#N` as the molecule, how does the outcome read?
**A.** The outcome was “inactive”.

**Q.** With `CCOP(OCC)OCC` as the molecule, how does the outcome read?
**A.** Its outcome is “inactive”.

**Q.** Which outcome does the source give for `C#CCN(C)[C@H](C)Cc1ccccc1` here?
**A.** Its outcome is “inactive”.

**Q.** For `Cc1[nH]c(=O)n(C(C)(C)C)c(=O)c1Cl`, which outcome is on record?
**A.** Its outcome is “inactive”.

**Q.** For `Cc1ccc(N)cc1N`, which outcome is on record?
**A.** Its outcome is “inactive”.

**Q.** Which outcome does the source give for `O=NN1CCCCCCC1` here?
**A.** Its outcome is “inactive”.

**Q.** Which outcome does the source give for `OCCN(CCO)CCO` here?
**A.** The outcome was “inactive”.

**Q.** Which outcome does the source give for `CC(NC(C)(C)C)C(=O)c1cccc(Cl)c1` (stereo not given) here?
**A.** The outcome was “inactive”.

**Q.** For `CCOP(=S)(OCC)SCCSCC`, which outcome is on record?
**A.** Its outcome is “inactive”.

**Q.** For `O=[N+]([O-])c1ccc([As](=O)(O)O)cc1`, which outcome is on record?
**A.** Its outcome is “inactive”.

**Q.** With `CC(C)NC(=O)N1CC(=O)N(c2cc(Cl)cc(Cl)c2)C1=O` as the molecule, how does the outcome read?
**A.** Its outcome is “inactive”.

**Q.** Which outcome does the source give for `CCC[N+](=O)[O-]` here?
**A.** Its outcome is “inactive”.

**Q.** For `CC(C)C#N`, which outcome is on record?
**A.** The outcome was “inactive”.

**Q.** With `CC(=O)C=C(C)C` as the molecule, how does the outcome read?
**A.** Its outcome is “inactive”.

**Q.** For `CCOC(=O)c1ccccc1C(=O)OCC`, which outcome is on record?
**A.** The outcome was “inactive”.

**Q.** For `CCCCN(CCCC)SN(C)C(=O)Oc1cccc2c1OC(C)(C)C2`, which outcome is on record?
**A.** The outcome was “inactive”.

**Q.** For `O=NN1CCCC1`, which outcome is on record?
**A.** The outcome was “inactive”.

**Q.** With `CON(C)C(=O)Nc1ccc(Cl)c(Cl)c1` as the molecule, how does the outcome read?
**A.** The outcome was “inactive”.

**Q.** With `O=c1[nH]c(=O)[nH]c(=O)[nH]1` as the molecule, how does the outcome read?
**A.** Its outcome is “inactive”.

**Q.** With `O=Cc1cccc(Oc2ccccc2)c1` as the molecule, how does the outcome read?
**A.** The outcome was “inactive”.

**Q.** For `CC(C)(C)OOC(=O)c1ccccc1`, which outcome is on record?
**A.** The outcome was “inactive”.

**Q.** Which outcome does the source give for `C1CN2CCN1CC2` here?
**A.** Its outcome is “inactive”.

**Q.** Which outcome does the source give for `O=c1ccc(=O)[nH][nH]1` here?
**A.** The outcome was “inactive”.

**Q.** Which outcome does the source give for `CC(C)OC(=O)Nc1cccc(Cl)c1` here?
**A.** The outcome was “inactive”.

**Q.** With `CCN(CC)c1ccccc1` as the molecule, how does the outcome read?
**A.** The outcome was “inactive”.

**Q.** For `c1ccc(OP(Oc2ccccc2)Oc2ccccc2)cc1`, which outcome is on record?
**A.** Its outcome is “inactive”.

**Q.** Which outcome does the source give for `NCC(O)c1ccc(O)cc1` (stereo not given) here?
**A.** Its outcome is “inactive”.

**Q.** Which outcome does the source give for `CC(C)C1(C)N=C(c2nc3ccccc3cc2C(=O)O)NC1=O` (stereo not given) here?
**A.** Its outcome is “inactive”.

**Q.** For `O=c1n(Cl)c(=O)n(Cl)c(=O)n1Cl`, which outcome is on record?
**A.** The outcome was “inactive”.

**Q.** With `c1ccc(-c2ccccc2)cc1` as the molecule, how does the outcome read?
**A.** Its outcome is “inactive”.

**Q.** Which outcome does the source give for `CCN(CC)CCO` here?
**A.** The outcome was “inactive”.

**Q.** With `CCCCN(CC)C(=O)SCCC` as the molecule, how does the outcome read?
**A.** The outcome was “inactive”.

**Q.** For `CCCCCCCCCl`, which outcome is on record?
**A.** Its outcome is “inactive”.

**Q.** For `Cn1cc(-c2ccccc2)c(=O)c(-c2cccc(C(F)(F)F)c2)c1`, which outcome is on record?
**A.** The outcome was “inactive”.

**Q.** With `ClCCBr` as the molecule, how does the outcome read?
**A.** The outcome was “inactive”.

Reference: PubChem BioAssay (Tox21)
